The values below come from ChEMBL document CHEMBL1961873, “Compounds: GSK PKIS; Assays: Nanosyn kinase panel” (2012).

Assay [1] deals with MAP/microtubule affinity-regulating kinase 3 (Homo sapiens) (UniProt P27448). The settings on record: at 1 µM.
The target in assay [2] is T1, MAP/microtubule affinity-regulating kinase 4 (Homo sapiens) (UniProt Q96L34).
T1 sequence (whole entry): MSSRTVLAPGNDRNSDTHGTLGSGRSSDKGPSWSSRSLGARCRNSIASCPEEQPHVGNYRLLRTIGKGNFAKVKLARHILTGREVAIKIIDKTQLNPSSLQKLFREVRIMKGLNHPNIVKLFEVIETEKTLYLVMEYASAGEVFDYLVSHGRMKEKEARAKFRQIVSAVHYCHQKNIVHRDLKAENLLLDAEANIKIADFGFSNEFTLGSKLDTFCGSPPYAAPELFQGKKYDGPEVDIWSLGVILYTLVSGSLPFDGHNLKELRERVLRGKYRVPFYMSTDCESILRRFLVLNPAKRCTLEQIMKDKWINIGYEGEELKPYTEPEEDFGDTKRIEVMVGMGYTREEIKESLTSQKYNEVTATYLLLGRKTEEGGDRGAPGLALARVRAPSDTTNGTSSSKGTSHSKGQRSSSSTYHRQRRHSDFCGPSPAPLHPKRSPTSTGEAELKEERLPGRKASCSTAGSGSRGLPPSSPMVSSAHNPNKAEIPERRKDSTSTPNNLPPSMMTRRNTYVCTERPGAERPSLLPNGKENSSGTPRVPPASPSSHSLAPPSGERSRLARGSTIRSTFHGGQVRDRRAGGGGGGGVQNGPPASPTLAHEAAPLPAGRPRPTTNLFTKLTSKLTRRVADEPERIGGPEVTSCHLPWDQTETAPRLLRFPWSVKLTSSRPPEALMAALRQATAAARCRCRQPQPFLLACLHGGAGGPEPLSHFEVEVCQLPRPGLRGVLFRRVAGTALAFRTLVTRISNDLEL
Particulars: at 0.1 µM.

Assay [3] addresses T1, MAP/microtubule affinity-regulating kinase 4 (Homo sapiens). The settings on record: at 1 µM.
In assay [4] the target is Maternal embryonic leucine zipper kinase (Homo sapiens) (UniProt Q14680). The settings on record: at 0.1 µM.
The target is the same in assay [5]. Particulars: at 1 µM.
In assay [6] the target is MAP kinase-interacting serine/threonine-protein kinase 1 (Homo sapiens) (UniProt Q9BUB5). The settings on record: at 0.1 µM.
Assay [7] has the same target. The settings on record: at 1 µM.
The target in assay [8] is MAP kinase-interacting serine/threonine-protein kinase 2 (Homo sapiens) (UniProt Q9HBH9). Particulars: at 0.1 µM.
Assay [9] shares this target. The settings on record: at 1 µM.
The target in assay [10] is Serine/threonine-protein kinase MARK2 (Homo sapiens) (UniProt Q7KZI7). The settings on record: at 0.1 µM.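 Note: mean percent inhibition of PAR-1Balpha kinase activity, reported from the GSK PKIS screen.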

What is called inhibition is the drop in the measured response relative to a control, in per cent.

Chain of Maternal embryonic leucine zipper kinase (Homo sapiens) (Q14680 whole entry, looked up): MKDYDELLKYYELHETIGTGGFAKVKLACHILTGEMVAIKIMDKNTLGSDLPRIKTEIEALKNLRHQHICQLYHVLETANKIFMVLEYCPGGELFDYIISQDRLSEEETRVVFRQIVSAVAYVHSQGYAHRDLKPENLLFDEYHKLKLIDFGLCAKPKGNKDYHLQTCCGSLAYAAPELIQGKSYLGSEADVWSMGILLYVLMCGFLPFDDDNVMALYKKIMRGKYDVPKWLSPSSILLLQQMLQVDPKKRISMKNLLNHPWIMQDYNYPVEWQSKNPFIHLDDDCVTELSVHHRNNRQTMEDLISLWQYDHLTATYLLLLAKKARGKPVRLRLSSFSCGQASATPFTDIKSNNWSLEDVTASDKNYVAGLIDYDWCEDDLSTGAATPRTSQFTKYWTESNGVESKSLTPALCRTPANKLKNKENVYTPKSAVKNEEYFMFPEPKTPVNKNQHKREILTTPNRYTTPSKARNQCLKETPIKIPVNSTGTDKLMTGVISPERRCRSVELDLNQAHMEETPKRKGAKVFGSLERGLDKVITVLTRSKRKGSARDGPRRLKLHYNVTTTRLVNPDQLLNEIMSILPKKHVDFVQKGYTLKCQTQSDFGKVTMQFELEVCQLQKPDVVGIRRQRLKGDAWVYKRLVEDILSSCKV
Chain of MAP kinase-interacting serine/threonine-protein kinase 2 (Homo sapiens) (Q9HBH9 whole entry, looked up): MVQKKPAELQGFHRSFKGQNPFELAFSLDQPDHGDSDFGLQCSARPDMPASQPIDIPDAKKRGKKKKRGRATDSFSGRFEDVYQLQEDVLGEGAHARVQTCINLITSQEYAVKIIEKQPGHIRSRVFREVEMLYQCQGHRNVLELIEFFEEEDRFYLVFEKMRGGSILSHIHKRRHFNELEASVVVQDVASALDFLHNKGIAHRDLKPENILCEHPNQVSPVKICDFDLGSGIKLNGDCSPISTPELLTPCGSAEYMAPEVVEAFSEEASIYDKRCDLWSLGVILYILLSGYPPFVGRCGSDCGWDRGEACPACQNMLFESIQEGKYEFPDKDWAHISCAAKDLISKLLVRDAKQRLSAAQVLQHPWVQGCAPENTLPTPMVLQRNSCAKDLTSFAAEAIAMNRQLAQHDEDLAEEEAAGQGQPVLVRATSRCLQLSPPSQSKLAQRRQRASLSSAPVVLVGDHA
Chain of MAP kinase-interacting serine/threonine-protein kinase 1 (Homo sapiens) (Q9BUB5 whole entry, looked up): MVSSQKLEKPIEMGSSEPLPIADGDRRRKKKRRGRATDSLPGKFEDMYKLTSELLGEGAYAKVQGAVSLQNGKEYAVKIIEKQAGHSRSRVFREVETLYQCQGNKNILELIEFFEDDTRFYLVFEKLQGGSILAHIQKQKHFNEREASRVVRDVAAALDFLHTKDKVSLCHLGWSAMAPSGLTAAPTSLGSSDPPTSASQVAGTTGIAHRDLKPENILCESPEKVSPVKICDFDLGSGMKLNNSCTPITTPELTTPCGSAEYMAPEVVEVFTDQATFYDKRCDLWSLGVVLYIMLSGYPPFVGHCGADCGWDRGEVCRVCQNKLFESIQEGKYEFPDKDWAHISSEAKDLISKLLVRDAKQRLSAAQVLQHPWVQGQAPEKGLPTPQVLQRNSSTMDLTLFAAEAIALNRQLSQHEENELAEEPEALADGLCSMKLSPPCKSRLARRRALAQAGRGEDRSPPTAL
Chain of Serine/threonine-protein kinase MARK2 (Homo sapiens) (Q7KZI7 whole entry): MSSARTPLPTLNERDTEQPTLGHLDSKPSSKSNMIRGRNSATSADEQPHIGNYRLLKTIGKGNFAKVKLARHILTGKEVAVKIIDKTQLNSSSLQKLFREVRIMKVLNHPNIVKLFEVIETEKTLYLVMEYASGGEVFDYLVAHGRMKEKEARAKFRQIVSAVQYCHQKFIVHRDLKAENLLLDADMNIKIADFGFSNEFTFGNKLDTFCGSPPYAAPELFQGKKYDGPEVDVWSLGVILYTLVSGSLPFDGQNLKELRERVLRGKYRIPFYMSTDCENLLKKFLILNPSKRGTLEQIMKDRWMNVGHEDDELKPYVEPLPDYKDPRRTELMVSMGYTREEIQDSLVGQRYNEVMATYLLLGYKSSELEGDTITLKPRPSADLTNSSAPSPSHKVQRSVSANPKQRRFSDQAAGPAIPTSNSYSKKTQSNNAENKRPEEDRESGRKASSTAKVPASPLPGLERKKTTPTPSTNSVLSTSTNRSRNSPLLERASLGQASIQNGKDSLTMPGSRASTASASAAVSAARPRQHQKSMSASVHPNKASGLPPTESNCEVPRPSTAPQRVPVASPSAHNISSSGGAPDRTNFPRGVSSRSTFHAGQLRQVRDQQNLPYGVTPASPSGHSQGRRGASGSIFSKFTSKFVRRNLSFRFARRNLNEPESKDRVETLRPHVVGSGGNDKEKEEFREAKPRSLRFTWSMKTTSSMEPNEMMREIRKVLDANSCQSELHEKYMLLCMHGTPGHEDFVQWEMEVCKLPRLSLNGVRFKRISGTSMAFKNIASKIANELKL
Chain of MAP/microtubule affinity-regulating kinase 3 (Homo sapiens) (P27448 whole entry, looked up): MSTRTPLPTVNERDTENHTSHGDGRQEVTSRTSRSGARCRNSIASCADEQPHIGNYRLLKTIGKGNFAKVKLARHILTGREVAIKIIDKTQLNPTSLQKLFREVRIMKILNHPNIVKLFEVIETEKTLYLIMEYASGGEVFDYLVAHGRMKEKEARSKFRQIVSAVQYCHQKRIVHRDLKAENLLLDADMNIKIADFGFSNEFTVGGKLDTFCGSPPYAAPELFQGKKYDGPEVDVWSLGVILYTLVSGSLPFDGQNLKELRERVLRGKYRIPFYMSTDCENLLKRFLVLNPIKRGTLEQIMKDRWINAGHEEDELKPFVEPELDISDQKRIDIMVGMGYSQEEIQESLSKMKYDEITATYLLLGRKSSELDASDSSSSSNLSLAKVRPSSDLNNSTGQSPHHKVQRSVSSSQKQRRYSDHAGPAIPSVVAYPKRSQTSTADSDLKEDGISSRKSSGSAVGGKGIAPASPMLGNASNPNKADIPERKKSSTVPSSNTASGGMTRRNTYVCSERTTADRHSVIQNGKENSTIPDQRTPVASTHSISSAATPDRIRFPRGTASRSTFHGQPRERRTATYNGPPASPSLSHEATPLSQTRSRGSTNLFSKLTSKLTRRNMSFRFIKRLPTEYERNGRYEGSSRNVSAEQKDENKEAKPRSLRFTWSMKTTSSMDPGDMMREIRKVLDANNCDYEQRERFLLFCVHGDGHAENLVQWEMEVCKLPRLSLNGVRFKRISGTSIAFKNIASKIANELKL

With `NC(=O)c1cc(-c2ccc(F)cc2)cc(-c2ccncc2)c1N`, the inhibition in assay [1] is -2.7%; in assay [2], 1.2%; in [3], 2.29%; in assay [4] it was 2.86%; in assay [5] it was 4.94%; in assay [6] it was 3.36%. For the same compound, the inhibition in assay [7] was found to be 12.1%; in assay [8], 1.44%; in assay [9], 3.34%; in assay [10] it was 0.15%.

Take `C[C@@H](Oc1cc(-n2cnc3ccc(OC4CCN(C)CC4)cc32)sc1C(N)=O)c1ccccc1Cl`: the inhibition in [1] is 8.01%; in [2], 2.31%; in [3] it was 5.68%; in assay [4], 6.66%; in [5], 26.9%; in [6] it was 3.58%. Besides, the inhibition was found to be 17.6% in [7], 3.77% in assay [8], 21% in assay [9] and 2.47% in assay [10].

For `COc1ccc(-c2ccc3c(NC(=O)C4CC4)n[nH]c3n2)cc1`, the inhibition in [1] was 2.41%; in assay [2], 0%; in assay [3] it was -0.43%; in assay [4], -1.74%; in assay [5] it was -0.77%; in [6], 3.03%. Besides, the inhibition worked out at 21.5% in assay [7], 1.32% in assay [8], 5.48% in assay [9] and 0.67% in assay [10].

For `O=C1Nc2ccccc2/C1=C/Nc1ccc(-n2cncn2)cc1`, the inhibition in [1] worked out at 36.4%; in [2], 3.35%; in assay [3] it was 17.9%; in [4] it was 6.89%; in assay [5] it was 25.8%; in assay [6] it was 7.6%. Moreover, the inhibition amounted to 14.8% in assay [7], 2.4% in [8], 8.07% in assay [9] and 1.47% in assay [10].

As to `Cc1nnc(-c2ccc(C)c(-c3ccc(C(=O)NCc4ccc(Cl)cc4)cc3)c2)o1`, the inhibition in assay [1] was -1.1%; in assay [2], 2.02%; in assay [3] it was 1.96%; in assay [4] it was 4.87%; in assay [5], 5.52%; in assay [6] it was 2.03%. Besides, the inhibition in assay [7] stood at 6.45%; in [8], 0.86%; in assay [9], 1.57%; in assay [10] it was 1.6%.

Consider `NS(=O)(=O)c1ccc(N/N=C2\C(=O)Nc3ccc(-c4cnco4)cc32)cc1`, for which the inhibition in assay [1] came out at 17.4%; in assay [2], 4.35%; in [3], 26.1%; in assay [4], 5.8%; in [5], 32.9%; in assay [6], 1.41%. For the same compound, the inhibition stood at 7.87% in [7], 2.14% in [8], 8.88% in [9] and 1.73% in assay [10].

With `CN(C)CCCNc1nccc(-c2c(-c3ccc(F)cc3)nn3cc(C(F)(F)F)ccc23)n1`, the inhibition in assay [1] stood at 3%; in assay [2], 1.09%; in assay [3], 2.72%; in [4], 1.14%; in assay [5] it was 2.95%; in assay [6], 1.94%. Also, the inhibition is 8.83% in assay [7], 0.89% in [8], 6.51% in assay [9] and -0.22% in assay [10].

Regarding `NC(=O)c1ccc(Oc2nccc(-c3c(-c4ccc(F)cc4)ncn3C3CCNCC3)n2)cc1`, the inhibition in [1] was 6.64%; in assay [2], 1.51%; in [3], 2.24%; in assay [4], 7.28%; in [5] it was 11.6%; in assay [6], 3.92%. Besides, the inhibition came out at 4.27% in [7], 3.56% in assay [8], 4.79% in assay [9] and 2.73% in assay [10].

On to `CCC(=O)Nc1ccc(C)c(-c2ccc(C(=O)NCC3CC3)cc2)c1`, for which the inhibition in assay [1] is -1.15%; in [2], 1.46%; in assay [3] it was 2.23%; in assay [4], 5.17%; in assay [5] it was 8.13%; in [6] it was 2.05%. Also, the inhibition in assay [7] was 2.8%; in [8], 0.52%; in assay [9] it was 1.17%; in assay [10], 0.59%.

Consider `Fc1ccc(-c2ncn(C3CCNCC3)c2-c2ccnc(Oc3ccc(Oc4ccccc4)cc3)n2)cc1`, for which the inhibition turned out to be 2.05% in [1]; 0.75% in [2]; 2.59% in assay [3]; 6.35% in assay [4]; 11.1% in [5]; 1.1% in assay [6]. The inhibition in [7] came to 1.53%; in assay [8] it was 0.72%; in [9], 1.76%; in assay [10], 2.71%.

In the case of `O=C(Nc1n[nH]c2nc(-c3ccc(O)cc3)c(Br)cc12)C1CC1`, the inhibition in assay [1] was 8.75%; in assay [2], 3.64%; in [3], 4.75%; in assay [4], 6.28%; in assay [5] it was 13.1%; in [6] it was 37.8%. Also, the inhibition in assay [7] is 76.1%; in assay [8], 5.42%; in assay [9], 35.1%; in assay [10], -0.95%.

As to `CS(=O)(=O)CCNCc1ccc(-c2ccc3ncnc(Nc4ccc(OCc5ccccc5)c(Br)c4)c3c2)o1`, the inhibition was -0.13% in assay [1]; 2.98% in [2]; 2.37% in assay [3]; 5.3% in assay [4]; 5.37% in assay [5]; 2.72% in [6]. The inhibition amounted to 6.16% in assay [7], 2.36% in assay [8], 7.73% in [9] and 0.23% in [10].

For `Cc1ccc(C(=O)NC(C)C)cc1-c1ccc(C(=O)NCC2CC2)cc1`, the inhibition in [1] was -0.42%; in [2], 1.15%; in assay [3] it was 0.5%; in [4], -2.85%; in assay [5], -2.99%; in assay [6], -1.07%. For the same compound, the inhibition in [7] was -0.97%; in assay [8] it was -0.04%; in assay [9], 1.12%; in [10] it was 0.38%.

Regarding `O=C1NC(=O)C(c2cccc(Cl)c2)=C1Nc1ccc(Cl)c(C(=O)O)c1`, the inhibition in assay [1] was 8%; in assay [2], 0.26%; in assay [3], 1.44%; in assay [4], -0.69%; in [5] it was 3.67%; in [6] it was 3.32%. The inhibition was 5.32% in assay [7], 2.61% in [8], 4% in assay [9] and -2.87% in assay [10].

For `COc1ccc(C2=C(N3CCc4ccccc43)C(=O)NC2=O)cc1`, the inhibition amounted to 4.14% in [1]; 1.18% in [2]; 2.26% in assay [3]; 4.31% in [4]; 7.73% in [5]; 3.88% in assay [6]. Also, the inhibition was 6.21% in [7], 1.85% in assay [8], 4.28% in assay [9] and -0.02% in assay [10].

For `FC(F)(F)c1cccc(Nc2nccc(-c3cnn4nc(-c5ccccc5)ccc34)n2)c1`, the inhibition was 1.86% in assay [1]; 1.13% in assay [2]; 1.01% in assay [3]; 4.89% in [4]; 32.3% in [5]; 2.28% in assay [6]. The inhibition was 2.48% in assay [7], 0.22% in [8], 4.37% in [9] and -0.36% in [10].

On to `CS(=O)(=O)CCNCc1cc(-c2cc3c(Nc4ccc(OCc5cccc(F)c5)c(Cl)c4)ncnc3s2)cs1`, for which the inhibition in assay [1] stood at 3.64%; in [2], 1.63%; in [3] it was 1.6%; in [4], 5.46%; in [5], 10.5%; in [6], 2.78%. Also, the inhibition in assay [7] is 7.91%; in assay [8] it was 1.16%; in [9] it was 7.96%; in [10], -0.51%.

As for `CCc1nccc2c1nc(-c1nonc1N)n2CC`, the inhibition is -0.48% in assay [1]; 0.74% in assay [2]; 0.5% in assay [3]; -0.92% in assay [4]; 0.69% in assay [5]; -0.04% in assay [6]. The inhibition is 2.83% in assay [7], -0.46% in [8], 4.5% in [9] and 0.35% in assay [10].

Turning to `C#Cc1cccc(Nc2ncnc3ccc(OCCCCNCCS(C)(=O)=O)cc23)c1`, the inhibition was determined as 6.08% in assay [1]; 2.28% in [2]; 3.56% in assay [3]; 3.6% in [4]; 8.09% in [5]; 9.11% in [6]. Moreover, the inhibition in assay [7] was 46.7%; in assay [8], 4.73%; in [9], 31.8%; in assay [10], 1.67%.

For the compound `COc1cc(Nc2ncc(-c3ccccc3)o2)cc(OC)c1OC`, the inhibition in assay [1] is 22.1%; in assay [2], 2.46%; in assay [3], 13.4%; in assay [4] it was -0.49%; in assay [5], 5.74%; in assay [6], 4.6%. In addition, the inhibition in assay [7] worked out at 30.4%; in assay [8], 1.26%; in [9] it was 24.2%; in assay [10] it was 2.94%.
